These results are taken from PubChem BioAssay.

Each structure is given as a SMILES string. The source made the active and inactive calls.

For assay [1], the system named is PRMT1 (protein arginine N-methyltransferase 1). The assay can be described thus: small molecules binding arginine methyltransferase PRMT1 – biochemical, small-molecule microarray, 635 nm fluorescence, primary screen (AID 1088).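 Also: binding of Prmt1 protein to compounds spotted on small-molecule microarray slides.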 The note with it: higher = more signal.
Assay [2] is described as follows: growth effects on S. cerevisiae YJM789 – YJM789 clinical isolate, OD600, 24 h, basal, primary screen (AID 1089).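 Also: growth of clinical yeast isolate S. cerevisiae YJM 789 seeded 1000 cells per well; test concentration not given here.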 The following applies: higher = more signal, called active from +8 up or from −8 down.
A short description of assay [3]: S. pombe growth modifiers, basal conditions – strain 972, OD600, 24 h, no modulator, primary screen (AID 1090).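 Also: basal condition with compound alone and no growth modifier present; test concentration not given here.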 The note with it: S. pombe 972 growth, higher = more signal, called active from +8 up or from −8 down.
The nature of assay [4]: budding yeast growth modifiers under rapamycin – strain BY4716, OD600, 96 h, primary screen (AID 1091). Also: test concentration not given here. The note with it: S. cerevisiae BY4716 + rapamycin, higher = more signal, called active from +8 up or from −8 down.
Assay [5] addresses Torsin-1A-interacting protein 2 (Homo sapiens) (UniProt Q8NFQ8). Nature of the assay: small molecules binding lysate-expressed LULL1 – cell lysate, human LULL1 lysate, 635/667 nm fluorescence, primary screen (AID 1092).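 Also: probe is lysate of COS7 cells overexpressing human LULL1; score merges per-feature 667 nm fluorescence with signal-to-noise.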 The following applies: small-molecule microarray, hLULL1 lysate binding, 635 nm fluorescence; higher = more signal.
Assay [6] can be described thus: optical density change of DRC41 E. coli – strain DRC41, OD650, 24 h, E. coli filamentation project, primary screen (AID 1093).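 Also: MC1000 strain lacking acrAB efflux and sulA so SOS filamentation is blocked; test concentration not given here.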 The following applies: E. coli DRC41 growth, higher = more signal, called active from +8 up or from −8 down.
The nature of assay [7]: probe aLefty2 binding to arrayed compounds – biochemical, biotinylated probe, 635/667 nm fluorescence, primary screen (AID 1094).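 Also: score merges spot fluorescence near 667 nm with spot signal-to-noise ratio.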 The following applies: small-molecule microarray, higher = more signal.
Assay [8] has as its system Noggin (protein binding on small-molecule microarray). The assay can be described thus: small molecules binding Noggin protein – biochemical, 635/667 nm fluorescence, primary screen (AID 1095).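 Also: score merges 667 nm feature fluorescence with signal to noise over triplicate slides.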 The following applies: 635 nm fluorescence, higher = more signal.
Assay [9] addresses Neurogenic locus notch homolog protein 3 (Homo sapiens) (UniProt Q9UM47). The assay can be described thus: small molecules binding NOTCH3 protein – biochemical, 635/667 nm fluorescence, primary screen (AID 1096). The note with it: small-molecule microarray, 635 nm fluorescence, higher = more signal.
Assay [10] can be described thus: probe aEGFR binding to arrayed compounds – biochemical, biotinylated probe, 635/667 nm fluorescence, primary screen (AID 1097).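 Also: probe is a biotinylated anti-EGFR antibody binding compounds printed on slides; score combines fluorescence near 667 nm and signal to noise of each spot.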 The following applies: small-molecule microarray, higher = more signal.
The test system of assay [11] is Plasmodium falciparum Sir2 (PF13_0152, Sir2A). Nature of the assay: Plasmodium falciparum Sir2A binding compounds – biochemical, small-molecule microarray, 635 nm fluorescence, primary screen (AID 1098).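 Also: score merges spot fluorescence intensity with its signal-to-noise ratio.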 The note with it: fluorescence 635 nm, higher = more signal.
Assay [12] is described as follows: probe aDKK1 binding to arrayed compounds – biochemical, biotinylated probe, 635/667 nm fluorescence, primary screen (AID 1099).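 Also: score merges 667nm spot fluorescence with signal to noise across triplicate slides; reference of the scale not given here.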 The following applies: small-molecule microarray, higher = more signal.
A short description of assay [13]: probe aCHRDL2 binding to arrayed compounds – biochemical, biotinylated probe, 635/667 nm fluorescence, primary screen (AID 1100). The following applies: small-molecule microarray, higher = more signal.
Assay [14] in a line: change in splice reporter luminescence, either direction, cell-based, HEK293, spliceosome inhibition project, primary screen (AID 1101).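 Also: HEK293 cells carrying a splicing-competent luciferase reporter gene; test concentration not given here.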 The following applies: HEK293 splicing luciferase reporter, 24 h, higher = more signal, called active from +8 up or from −8 down. For orientation: In a reporter assay the amount or activity of a reporter protein is the signal.
Assay [15] concerns the target Fibroblast growth factor 10 (Homo sapiens) (UniProt O15520). Nature of the assay: compounds binding fibroblast growth factor 10 – biochemical, small-molecule microarray, 635 nm fluorescence, primary screen (AID 1102). The following applies: FGF10 binding, fluorescence 635 nm, higher = more signal.
Assay [16] concerns glycogen synthase kinase-3 (GSK3A per assay name; protocol says GSK3B). The assay can be described thus: compounds binding glycogen synthase kinase-3 – biochemical, small-molecule microarray, 635 nm fluorescence, GSK3A, primary screen (AID 1103). Also: the record names both GSK3A and GSK3B. The following applies: fluorescence 635 nm, higher = more signal.
The target in assay [17] is Epidermal growth factor receptor (Homo sapiens) (UniProt P00533). Nature of the assay: compounds binding epidermal growth factor receptor – biochemical, small-molecule microarray, 635 nm fluorescence, primary screen (AID 1104).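 Also: score merges 667 nm emission intensity with spot signal to noise over triplicate slides.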 The following applies: EGFR binding, higher = more signal.
In assay [18] the target is Follistatin-related protein 3 (Homo sapiens) (UniProt O95633). The assay can be described thus: compounds binding follistatin-related protein 3 – biochemical, small-molecule microarray, 635 nm fluorescence, primary screen (AID 1105).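 Also: score merges emission near 667 nm and signal to noise per printed spot across three slides.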 The following applies: FSTL3 binding, higher = more signal.
For assay [19], the target named is Dickkopf-related protein 1 (Homo sapiens) (UniProt O94907). Nature of the assay: small molecules binding DKK1 protein – biochemical, small-molecule microarray, 635 nm fluorescence scan, primary screen (AID 1106).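 Also: score merges emission near 667 nm with signal to noise over three replicate slides.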 The note with it: higher = more signal.
In assay [20] the test system is Inhibin beta A chain (activin A). Nature of the assay: small molecules binding activin A – biochemical, small-molecule microarray, 635 nm fluorescence scan, primary screen (AID 1107).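 Also: mouse activin A protein probed at 4.33 µg/mL on printed slides; score merges bound-protein fluorescence near 667 nm with spot signal-to-noise.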 The following applies: INHBA, higher = more signal.

Sequence of Torsin-1A-interacting protein 2 (Homo sapiens) (Q8NFQ8 whole entry, looked up): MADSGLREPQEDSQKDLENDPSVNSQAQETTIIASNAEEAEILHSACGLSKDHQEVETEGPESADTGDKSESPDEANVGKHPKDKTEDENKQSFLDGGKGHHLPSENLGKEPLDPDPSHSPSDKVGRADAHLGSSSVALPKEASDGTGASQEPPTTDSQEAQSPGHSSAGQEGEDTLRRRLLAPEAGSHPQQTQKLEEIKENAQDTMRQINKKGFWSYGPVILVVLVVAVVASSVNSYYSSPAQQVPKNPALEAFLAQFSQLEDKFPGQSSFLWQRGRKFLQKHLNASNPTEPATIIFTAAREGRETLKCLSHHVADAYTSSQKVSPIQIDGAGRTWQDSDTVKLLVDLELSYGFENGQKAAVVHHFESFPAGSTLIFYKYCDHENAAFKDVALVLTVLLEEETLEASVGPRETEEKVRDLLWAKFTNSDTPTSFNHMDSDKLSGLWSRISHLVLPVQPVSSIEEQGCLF
Sequence of Neurogenic locus notch homolog protein 3 (Homo sapiens) (Q9UM47 whole entry, looked up): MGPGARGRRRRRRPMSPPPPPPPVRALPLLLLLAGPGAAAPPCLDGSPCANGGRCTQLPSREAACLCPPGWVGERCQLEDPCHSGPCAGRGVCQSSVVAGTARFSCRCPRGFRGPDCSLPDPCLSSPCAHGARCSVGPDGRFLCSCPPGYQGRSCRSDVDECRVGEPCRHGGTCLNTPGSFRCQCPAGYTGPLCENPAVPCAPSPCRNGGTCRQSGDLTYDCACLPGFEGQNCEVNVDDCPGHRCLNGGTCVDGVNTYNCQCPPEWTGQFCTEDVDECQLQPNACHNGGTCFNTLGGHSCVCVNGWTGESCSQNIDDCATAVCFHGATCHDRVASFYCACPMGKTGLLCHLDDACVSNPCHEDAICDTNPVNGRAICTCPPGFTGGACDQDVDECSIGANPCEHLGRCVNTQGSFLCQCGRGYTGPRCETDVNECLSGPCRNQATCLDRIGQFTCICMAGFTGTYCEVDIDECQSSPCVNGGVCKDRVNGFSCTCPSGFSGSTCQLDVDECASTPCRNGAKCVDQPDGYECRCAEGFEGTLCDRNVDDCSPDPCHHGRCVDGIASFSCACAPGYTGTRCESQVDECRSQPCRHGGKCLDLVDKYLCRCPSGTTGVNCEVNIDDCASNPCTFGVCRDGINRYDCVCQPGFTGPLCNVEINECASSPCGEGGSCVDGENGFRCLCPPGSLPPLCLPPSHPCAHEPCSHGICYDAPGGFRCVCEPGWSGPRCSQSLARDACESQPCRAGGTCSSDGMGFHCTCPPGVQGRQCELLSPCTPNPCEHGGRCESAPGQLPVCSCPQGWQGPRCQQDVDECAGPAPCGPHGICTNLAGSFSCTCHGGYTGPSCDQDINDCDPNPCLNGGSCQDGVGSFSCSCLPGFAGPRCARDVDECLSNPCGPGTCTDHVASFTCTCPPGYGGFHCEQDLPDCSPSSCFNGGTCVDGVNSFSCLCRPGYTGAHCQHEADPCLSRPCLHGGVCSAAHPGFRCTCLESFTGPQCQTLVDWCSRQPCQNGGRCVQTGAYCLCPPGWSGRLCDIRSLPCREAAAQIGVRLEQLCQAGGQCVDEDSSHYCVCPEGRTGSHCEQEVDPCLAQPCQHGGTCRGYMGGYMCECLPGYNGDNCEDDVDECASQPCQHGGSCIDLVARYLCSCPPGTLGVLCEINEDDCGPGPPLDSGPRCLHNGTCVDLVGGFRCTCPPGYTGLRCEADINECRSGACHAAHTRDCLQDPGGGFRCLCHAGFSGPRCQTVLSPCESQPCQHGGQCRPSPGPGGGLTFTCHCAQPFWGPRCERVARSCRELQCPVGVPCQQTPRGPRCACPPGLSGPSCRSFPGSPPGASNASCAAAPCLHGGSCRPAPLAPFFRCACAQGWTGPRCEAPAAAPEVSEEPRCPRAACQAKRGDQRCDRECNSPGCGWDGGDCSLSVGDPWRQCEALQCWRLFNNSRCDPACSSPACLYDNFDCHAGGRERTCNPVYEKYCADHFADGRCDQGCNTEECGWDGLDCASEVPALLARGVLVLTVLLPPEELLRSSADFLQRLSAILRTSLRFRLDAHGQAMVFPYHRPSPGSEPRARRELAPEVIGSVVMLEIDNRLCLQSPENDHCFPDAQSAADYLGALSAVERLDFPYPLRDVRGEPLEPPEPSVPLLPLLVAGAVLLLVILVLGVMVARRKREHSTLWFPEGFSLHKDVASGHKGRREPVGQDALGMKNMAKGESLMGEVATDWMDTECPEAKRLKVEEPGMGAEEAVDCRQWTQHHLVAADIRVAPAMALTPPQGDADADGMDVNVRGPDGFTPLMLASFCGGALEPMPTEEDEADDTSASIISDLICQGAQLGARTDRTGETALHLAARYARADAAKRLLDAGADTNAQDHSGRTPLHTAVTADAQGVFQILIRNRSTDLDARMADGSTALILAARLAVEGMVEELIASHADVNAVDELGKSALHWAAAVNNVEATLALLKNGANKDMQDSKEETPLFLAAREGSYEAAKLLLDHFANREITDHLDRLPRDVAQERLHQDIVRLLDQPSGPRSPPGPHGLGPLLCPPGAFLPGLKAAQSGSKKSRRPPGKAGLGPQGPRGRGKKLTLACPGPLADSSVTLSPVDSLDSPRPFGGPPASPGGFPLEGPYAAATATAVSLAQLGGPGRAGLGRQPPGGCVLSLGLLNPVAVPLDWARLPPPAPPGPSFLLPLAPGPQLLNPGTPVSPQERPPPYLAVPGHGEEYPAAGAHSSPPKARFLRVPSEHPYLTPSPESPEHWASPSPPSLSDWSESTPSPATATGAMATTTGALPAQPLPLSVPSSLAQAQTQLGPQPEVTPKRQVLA
Sequence of Fibroblast growth factor 10 (Homo sapiens) (O15520 whole entry, looked up): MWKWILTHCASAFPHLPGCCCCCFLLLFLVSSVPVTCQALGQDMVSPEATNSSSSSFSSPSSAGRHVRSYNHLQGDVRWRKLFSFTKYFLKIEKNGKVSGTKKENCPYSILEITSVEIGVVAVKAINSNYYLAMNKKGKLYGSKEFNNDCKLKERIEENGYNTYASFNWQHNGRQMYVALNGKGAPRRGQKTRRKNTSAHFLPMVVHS
Sequence of Epidermal growth factor receptor (Homo sapiens) (P00533 whole entry, looked up): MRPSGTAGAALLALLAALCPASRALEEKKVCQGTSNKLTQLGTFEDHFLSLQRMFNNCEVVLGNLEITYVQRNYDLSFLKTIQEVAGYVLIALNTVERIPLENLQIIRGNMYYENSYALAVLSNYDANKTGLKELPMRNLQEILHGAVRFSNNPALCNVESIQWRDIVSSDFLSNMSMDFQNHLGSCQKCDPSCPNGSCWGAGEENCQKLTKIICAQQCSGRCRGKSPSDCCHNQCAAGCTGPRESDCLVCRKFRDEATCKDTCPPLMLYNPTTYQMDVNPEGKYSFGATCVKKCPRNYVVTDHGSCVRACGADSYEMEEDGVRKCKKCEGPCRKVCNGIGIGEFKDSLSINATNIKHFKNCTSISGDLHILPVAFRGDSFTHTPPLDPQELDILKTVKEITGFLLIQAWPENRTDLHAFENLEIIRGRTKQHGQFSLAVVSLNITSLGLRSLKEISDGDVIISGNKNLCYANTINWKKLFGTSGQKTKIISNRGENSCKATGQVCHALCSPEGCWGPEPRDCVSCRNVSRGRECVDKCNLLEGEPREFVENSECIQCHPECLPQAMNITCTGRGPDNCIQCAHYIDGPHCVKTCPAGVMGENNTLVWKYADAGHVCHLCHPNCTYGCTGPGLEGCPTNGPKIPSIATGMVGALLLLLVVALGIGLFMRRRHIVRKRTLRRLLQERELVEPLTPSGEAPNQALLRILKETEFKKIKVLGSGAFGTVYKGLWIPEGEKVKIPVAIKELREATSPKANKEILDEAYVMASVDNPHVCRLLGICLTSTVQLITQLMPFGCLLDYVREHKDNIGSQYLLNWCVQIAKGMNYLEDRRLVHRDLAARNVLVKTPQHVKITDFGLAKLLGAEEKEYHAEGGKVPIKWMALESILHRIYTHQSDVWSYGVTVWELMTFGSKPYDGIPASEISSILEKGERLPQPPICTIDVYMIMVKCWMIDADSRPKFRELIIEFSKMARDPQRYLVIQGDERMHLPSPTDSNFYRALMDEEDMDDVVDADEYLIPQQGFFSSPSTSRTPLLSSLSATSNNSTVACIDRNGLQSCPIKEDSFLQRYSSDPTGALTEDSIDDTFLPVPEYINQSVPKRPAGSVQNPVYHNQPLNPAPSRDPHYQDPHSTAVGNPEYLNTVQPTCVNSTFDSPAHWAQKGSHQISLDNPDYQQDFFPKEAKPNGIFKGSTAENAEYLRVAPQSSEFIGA
Sequence of Dickkopf-related protein 1 (Homo sapiens) (O94907 whole entry, looked up): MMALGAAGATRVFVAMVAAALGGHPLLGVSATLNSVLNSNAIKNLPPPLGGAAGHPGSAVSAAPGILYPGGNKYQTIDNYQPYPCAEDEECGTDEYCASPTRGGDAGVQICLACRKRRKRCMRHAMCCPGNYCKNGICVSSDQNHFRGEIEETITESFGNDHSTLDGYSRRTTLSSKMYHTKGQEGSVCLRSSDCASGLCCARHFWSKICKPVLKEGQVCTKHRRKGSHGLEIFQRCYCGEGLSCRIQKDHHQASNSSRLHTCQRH
Sequence of Follistatin-related protein 3 (Homo sapiens) (O95633 whole entry, looked up): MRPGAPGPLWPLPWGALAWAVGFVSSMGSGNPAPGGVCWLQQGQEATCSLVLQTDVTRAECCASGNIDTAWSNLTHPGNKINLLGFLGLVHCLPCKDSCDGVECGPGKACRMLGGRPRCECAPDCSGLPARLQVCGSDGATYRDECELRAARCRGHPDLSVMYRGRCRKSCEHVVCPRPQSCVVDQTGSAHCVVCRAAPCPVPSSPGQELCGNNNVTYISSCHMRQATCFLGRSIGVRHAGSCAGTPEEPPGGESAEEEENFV

Regarding `Cc1ccc(S[C@]2(C(=O)NCC(F)(F)F)CC(=O)N(Cc3cc(C(F)(F)F)cc(C(F)(F)F)c3)[C@@H]2c2ccc(CO)cc2)cc1`, the composite z-score in [1] was 1.31; in [5], 1.79; in assay [7], -0.152; in [8], -0.556; in [9], -0.133; in assay [10] it was -0.181. Also, the composite z-score in assay [11] is 1.13; in assay [12] it was -0.193; in assay [13], 0.532; in assay [15], -0.463; in assay [16], -0.864; in assay [17] it was -0.814. For the same compound, the figures for the composite z-score in [18], in assay [19] and in [20] were -0.861, -0.928 and -0.45, respectively. The z-score in [2] was 0.0966 (inactive); in assay [3], -0.322 (inactive); in assay [4], -1.53 (inactive); in assay [6], -0.002 (inactive); in assay [14] it was 0.507 (inactive).

Consider `CCCC1(C(=O)OC)C=C2C(=C(C)C(=O)C2C)CN1` (stereo not given), for which the composite z-score in [1] was -1.06; in assay [5], 0.941; in assay [7], 0.0932; in [8], -0.0743; in [9], -0.0768; in assay [10], -0.0828. For the same compound, the composite z-score was -0.79 in assay [11]; 0.719 in [12]; 0.974 in assay [13]; 0.168 in assay [15]; -0.636 in assay [16]; 0.0023 in assay [17]. Further, the composite z-score was -0.105 in [18], -0.238 in assay [19] and 1.57 in assay [20]. Further, the z-score in assay [2] was -0.105 (inactive); in assay [3], 0.883 (inactive); in assay [4] it was 0.578 (inactive); in assay [6] it was -0.827 (inactive); in assay [14] it was 0.888 (inactive).

Take `CCOC(=O)C[C@H]1[C@H](OC(=O)Cc2ccc3c(c2)OCO3)[C@@H](NC(=O)c2ccc3ccccc3n2)c2cc(OCCCO)ccc2N1C(=O)c1ccccc1`: the composite z-score in assay [1] is 0.299; in assay [5], 0.604; in assay [7] it was 0.0209; in assay [8] it was 0.257; in assay [9], 0.363; in [10], -0.0039. Besides, the composite z-score is 0.153 in assay [11]; 0.0565 in [12]; -0.33 in assay [13]; 0.445 in assay [15]; 0.0897 in assay [16]; 0.0654 in assay [17]. Further, the composite z-score in [18] is 0.73; in assay [19] it was 0.283; in [20], 0.696. The z-score was 0.131 (inactive) in assay [2]; -0.931 (inactive) in [3]; 0.336 (inactive) in [4]; 0.887 (inactive) in assay [6]; -0.149 (inactive) in assay [14].

`O=C(O)[C@@H]1C[C@@H]2C(=O)N3CCC[C@H]3C(=O)N2[C@@H]1c1ccc(O)cc1`: the composite z-score in assay [1] was 1.56; in assay [5] it was 1.34; in assay [7], 0.226; in [8] it was 1.93; in assay [9], 1.01; in assay [10] it was 0.12. The composite z-score in assay [11] was 1.51; in assay [12] it was 0.857; in assay [13], 0.11; in assay [15], 0.196; in [16] it was 0.762; in assay [17], 0.426. In addition, the results for the composite z-score in assay [18], in [19] and in [20] were 0.987, 0.975 and 0.852, respectively. Further, the z-score in [2] was -0.475 (inactive); in [3], -0.854 (inactive); in assay [4], 0.0128 (inactive); in [6], 2.46 (inactive); in [14] it was -2.2 (inactive).

Take `C=C[C@H](C)[C@H](OC(=O)Nc1ccc(SC)cc1)c1ccc(OCCO)cc1`: the composite z-score in assay [1] is 1.31; in [5], 1.53; in assay [7] it was 0.0548; in assay [8] it was 0.415; in assay [9], 0.862; in [10] it was -0.15. The composite z-score in [11] stood at 1.12; in assay [12], 0.157; in [13], 0.916; in [15] it was 0.515; in [16], 0.394; in assay [17] it was 0.183. The figures for the composite z-score in assay [18], in assay [19] and in assay [20] were 0.42, 0.148 and 0.081, respectively. Moreover, the z-score in [2] was -3.79 (inactive); in assay [3], -2.34 (inactive); in [4], 0.375 (inactive); in assay [6], 0.938 (inactive); in assay [14], -3.34 (inactive).
